Hits are enriched below; roughly 18% of the tested compounds scored in any of these assays.
DT40 TDP1 no CPT – qHTS for Inhibitors of human tyrosyl-DNA phosphodiesterase 1 (TDP1): qHTS in cells in absence of CPT; DT40 Tdp1-/- hTDP1 cells, no CPT, ATP luminescence, 48 h; Potency, µM (top dose mostly 46.2 µM), inactives show at the highest dose activity change, negative = growth inhibition, hits mostly inhibitors; hit rate 15% among 420,000; AID 686978, 2013; note: potency is the fitted concentration of half-maximal effect; nearly all actives have a fitted effect of over 55% in size
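Luminescent ATP content (CellTiter-Glo) served as the growth readout. Knockout chicken DT40 cells expressing human TDP1 were exposed to compounds without camptothecin for a minimum 48 hr at 37 °C.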
IL1B secr inh – blocks inflammasome-driven IL-1 beta release | activity change, % at 57.5 µM | THP-1 LPS/ATP IL-1B secretion, AlphaLISA, 16 h; stronger effect = lower value | AID 743279 | hit rate 4.7% among 360,000; in the data active = activity change below about -50%; inconclusive = mostly about -30% to -49%
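THP-1 cells pretreated 1 hr with compounds (up to 57.5 uM final), then stimulated with LPS (250 ng/mL final) plus ATP (1.25 mM final); secreted IL-1B measured by AlphaLISA after 16 hr, decreased signal indicating inhibition.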
Six1-Eya2 inh – Six1/Eya2 interaction inhibition; Q15475+O00167; AlphaScreen GST-Six1/His-Eya2 binding, biochemical; stronger effect = lower value; activity change, % (test concentration not listed); hit rate 0.56% among 360,000; AID 651725; in the data active = activity change below about -65%; inconclusive = mostly about -30% to -63%
Target sequence (O00167 whole entry, looked up): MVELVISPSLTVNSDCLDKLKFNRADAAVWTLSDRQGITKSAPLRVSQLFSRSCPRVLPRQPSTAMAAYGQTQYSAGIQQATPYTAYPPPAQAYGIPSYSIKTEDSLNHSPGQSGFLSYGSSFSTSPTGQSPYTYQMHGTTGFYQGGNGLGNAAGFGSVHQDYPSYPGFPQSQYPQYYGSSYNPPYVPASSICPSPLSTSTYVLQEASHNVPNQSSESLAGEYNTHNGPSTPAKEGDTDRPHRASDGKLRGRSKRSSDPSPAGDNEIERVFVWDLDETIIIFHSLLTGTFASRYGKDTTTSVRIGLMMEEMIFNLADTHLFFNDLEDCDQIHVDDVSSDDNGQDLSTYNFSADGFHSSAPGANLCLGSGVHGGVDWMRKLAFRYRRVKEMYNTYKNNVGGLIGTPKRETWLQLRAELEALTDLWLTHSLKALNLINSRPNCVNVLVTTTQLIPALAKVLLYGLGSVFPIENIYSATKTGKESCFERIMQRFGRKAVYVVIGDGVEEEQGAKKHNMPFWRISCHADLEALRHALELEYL
Target sequence (Q15475 whole entry, looked up): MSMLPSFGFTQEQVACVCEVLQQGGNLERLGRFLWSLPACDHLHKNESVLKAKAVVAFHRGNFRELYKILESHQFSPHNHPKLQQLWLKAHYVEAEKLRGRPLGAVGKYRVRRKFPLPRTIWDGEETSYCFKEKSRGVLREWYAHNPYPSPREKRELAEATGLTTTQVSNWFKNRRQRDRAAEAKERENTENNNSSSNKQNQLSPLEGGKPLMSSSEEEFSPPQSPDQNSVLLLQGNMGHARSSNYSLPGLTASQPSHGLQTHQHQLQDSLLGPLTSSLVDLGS
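GST-Six1 + His-Eya2 (5X stock: 250/500 nM); Tris pH 8.0, 300 mM NaCl, 0.05% BSA, 0.02% Tween 20; GSH donor/Ni acceptor beads; 1 h 37 °C dark; AlphaScreen readout.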
CtBP-E1A inh – blocks the CtBP interaction with E1A; AlphaScreen GST-E1A/His-CtBP binding, 1536-well; stronger effect = lower value; activity change, % (no concentration beside the values); hit rate 0.49% among 340,000; in the data active = activity change below about -65%; inconclusive = mostly about -30% to -63%
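AlphaScreen with 125 nM GST-E1A and 125 nM His-CtBP (5X stocks) in Tris pH 8.0, 300 mM NaCl, BSA, Tween 20, TCEP. Compounds preincubated 2 h at 37 deg C, then glutathione donor/nickel acceptor beads added for 1 h at 37 deg C in dark.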
TDP1 inh – TDP1 (human) enzyme inhibition; Q9NUW8; recombinant TDP1, AlphaScreen DNA substrate cleavage; Potency, µM (titrated, usually from 130 µM), inactives show at the highest dose activity change, negative = inhibition, most hits filed as inhibitors; hit rate 0.28% among 350,000; note: potency is the fitted concentration of half-maximal effect; nearly all actives have a fitted effect of over 40% in size
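Enzyme-compound mixtures sat 15 min at room temperature, followed by a 5 min reaction with 15 nM final substrate and 10 min with AlphaScreen beads. Recombinant human Tdp1 was used at 1 nM final.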
DT40 TDP1 CPT – growth inhibition of DT40 Tdp1-/-;hTDP1 cells with camptothecin (screen for TDP1 inhibitors) | chicken DT40 Tdp1-/-;hTDP1 cells + 20 nM CPT, ATP luminescence, 48 h | Potency, µM (highest dose often 46.2 µM), for the others: at the top dose activity change, negative = growth inhibition, usual class: inhibitors | hit rate 12% among 420,000; note: potency is the fitted concentration of half-maximal effect; nearly all actives have a fitted effect of over 55% in size
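Chicken DT40 Tdp1-/- cells complemented with human TDP1, 400 cells/well, exposed to compounds plus 20 nM camptothecin for at least 48 h at 37 C; viability read as ATP content by CellTiter-Glo luminescence.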
The depositor's hits bear a star; i = inactive; ? = inconclusive; . = not tested or not shown; [ ] = remark or other dose. Unless noted, calls come from the whole dose curve; as a rule, active = well fitted curve in the direction sought with a large enough effect; inconclusive = small, poorly fitted or top-dose-only effect, or another doubt; inactive = no such curve, though single readings can be large; an effect the other way counts as inactive or inconclusive. % is set by controls: 0 for no effect and ±100 for the full control effect.

SMILES | DT40 TDP1 no CPT | IL1B secr inh | Six1-Eya2 inh | CtBP-E1A inh | TDP1 inh | DT40 TDP1 CPT
CCc1ccc(C(=O)c2c(N)c(-c3nc(-c4ccc5c(c4)OCO5)cs3)c3ccccn23)cc1 | -21.0% | . | . | . | 7.6% | -8.6%
CC(C)(C)OC(=O)N1CCC(c2c(C(=O)NCC3CCN(C4CCCC4)C3)cnn2-c2ccccc2)CC1 (configuration not stated) | -11.1% | -14.3 | -4.7 | -2.7 | 6.4% | ?
COc1ccc(NC(=O)c2cnc(Nc3ccc(C)c(Cl)c3)c3ccccc23)c(OC)c1 | -34.0% | . | . | . | 0.0% | -17.4%
O=C1NN(c2ccc(Cl)cc2)C(=O)/C1=C\c1ccc(-c2cccc(C(=O)O)c2)o1 | 1.0% | 19.4 | -7.8 | 2.4 | . | 1.4%
Cc1ccc(CSCC(=O)N2CCOCC2)cc1 | 10.3µM* | 13.6 | 0.8 | 3.6 | 0.7% | 6.51µM*
CCc1c(C)c(C#N)c2nc3ccccc3n2c1NCc1ccco1 | ? | 34.3 | -8.1 | -0.9 | 3.5% | 23.1µM*
CCc1ccc(CNC(=O)c2ccc(-n3c(C)cc4c3CCC(C)C4)cc2)cc1 (configuration not stated) | 20.6µM* | . | . | . | 9.9% | 16.4µM*
CCCS(=O)(=O)Nc1ccc(Nc2c3ccccc3nc3ccccc23)c(OC)c1 | 0.164µM* | -93.8* | ? | 13.7 | . | 0.164µM*
CCCCN(Cc1ccccc1)S(=O)(=O)c1c(N)n(C)c(=O)n(C)c1=O | 0.2% | 6.6 | 4.8 | -3.5 | 2.6% | -4.3%
Cc1ccc(NC(=O)c2sc3nc(C)nc(N4CCN(c5ccccn5)CC4)c3c2C)c(C)c1 | ? | -60.2* | -25.5 | -20.8 | 4.3% | -26.1%
CC(=O)CCC(=O)NC1CCCc2c1cnn2-c1ccc(C(C)(C)C)cc1 (configuration not stated) | ? | 48.8 | 0.0 | 5.3 | . | ?
CCOc1ccc(NC(=O)CSc2nc3ccccc3nc2N2CC(C)OC(C)C2)cc1 (configuration not stated) | 10.3µM* | -5.7 | -1.6 | 1.5 | . | 23.1µM*
CCC(C)(C)C1CCc2[nH]nc(C(=O)N/N=C(\C)c3ccco3)c2C1 (configuration not stated) | ? | -87.3* | -7.7 | -22.7 | 9.6% | ?
COc1cccc(-c2csc(-c3c(N)c(C(=O)c4ccccc4)n4ccccc34)n2)c1 | 16.4µM* | . | . | . | -5.1% | ?
Cc1ccc(NC(=O)CN2CCN(c3ccccn3)CC2)c(Cl)c1 | ? | -13.5 | -1.0 | 3.1 | 5.6% | -11.4%
COc1ccc([C@H]2CN(c3ccc(OC)cc3)C(=O)[C@@H]2CC(=O)Nc2ccccc2)cc1 | 13µM* | ? | -25.7 | -16.1 | . | -17.5%
Cc1ccc(NS(=O)(=O)c2ccc3c(c2)n(C)c(=O)n3C)c(C)c1 | ? | -54.4* | -9.1 | 0.7 | 4.2% | ?
c1coc(-c2ccnc3nc(-n4cccc4)nn23)c1 | ? | 40.7 | -10.9 | -7.3 | 8.8% | -24.0%
CC(C)NC(=O)C1C(c2ccc(C(F)(F)F)cc2)=Nc2ccccc2N1C(=O)c1ccccc1 (configuration not stated) | ? | 47.2 | -0.6 | 0.1 | . | ?
Cc1cccc(N2CCN(C(=O)c3cnn(-c4cccc(Cl)c4C)c3C3CCNCC3)CC2)c1C | 5.17µM* | . | . | . | -2.1% | 3.66µM*
CC(C)CC(COCc1cccc(Cl)c1)N1CCN(C(=O)c2ccc(C(F)(F)F)cc2)CCC1=O (configuration not stated) | 16.4µM* | ? | -6.4 | 3.7 | 0.0% | ?
CC(=O)N1c2ccc(S(=O)(=O)N3CCC(C(=O)Nc4ccccn4)CC3)cc2CC1C (configuration not stated) | -12.6% | 12.3 | -1.0 | 2.0 | 5.1% | -20.6%
CC(=O)Nc1ccc(S(=O)(=O)NC2(C(F)(F)F)NC(=O)N(Cc3ccccc3)C2=O)cc1 (configuration not stated) | 3.0% | i | 3.8 | -0.8 | 4.0%[56.1 µM] | 4.4%
Cc1nc(N2CCCCC2)c2c(C)c(C(=O)Nc3ccccc3C(F)(F)F)sc2n1 | 2.91µM* | -16.2 | 10.8 | 14.2 | -7.9% | 2.06µM*
COCCCNC(=O)c1c(NC(=O)Cc2coc3c(C)c(C)ccc23)sc2c1CCCC2 | 16.4µM* | . | . | . | -4.9% | 16.4µM*
SMILES | DT40 TDP1 no CPT | IL1B secr inh | Six1-Eya2 inh | CtBP-E1A inh | TDP1 inh | DT40 TDP1 CPT
COc1ccc(OC)c(NC(=O)CSc2ncnc3sc(C)cc23)c1 | ? | -10.1 | ? | -73.3* | . | ?
O=C(CN(Cc1cccs1)C(=O)CNS(=O)(=O)c1ccc(F)cc1)NCC1CCCO1 (configuration not stated) | -8.5% | -6.5 | 29.5 | 0.0 | -5.1% | -1.7%
C#CCN(Cc1ccco1)C(=O)c1ccc(OC2CCN(Cc3ccccn3)CC2)cc1 | ? | -13.4 | -0.8 | -5.1 | . | 18.4µM*
Cc1ccc(NC(=O)CCN2C(=O)c3ccccc3C2=O)cc1 | 2.6% | -24.1 | 15.4 | -20.5 | 1.6% | 19.8%
COC(=O)c1ccc(N2CCN(S(=O)(=O)c3ccc(C)cc3)CC2)c([N+](=O)[O-])c1 | 20.6µM* | 7.9 | ? | ? | 7.4% | 18.4µM*
O=C(c1cccc(S(=O)(=O)N2CCc3ccccc3C2)c1)N1CCN(c2ccc(O)cc2)CC1 | 11.6µM* | -10.6 | -16.3 | -11.0 | -0.6% | 14.6µM*
COC(=O)c1ccc(N2CCCCC2)c(NS(=O)(=O)c2ccc(C)cc2)c1 | ? | -2.1 | 2.9 | 5.2 | 4.7% | 16.4µM*
CCOc1ccc(NC(=O)c2sc(N3CCOCC3)nc2-c2ccccc2)cc1 | 23.1µM* | -9.4 | 3.9 | 1.6 | -0.6% | ?
Cc1ccc(NC(=O)NC2CC(=O)N(c3ccc4c(c3)OCCO4)C2)cc1C (configuration not stated) | -22.9% | 6.3 | -1.2 | -1.9 | 5.9% | ?
OCc1cccc(Cl)c1Cl | . | . | . | . | 8.9% | .
CCOC(=O)CC(NC(=O)c1cccs1)c1ccc(C)cc1 (configuration not stated) | -12.2% | -9.8 | -13.8 | -5.7 | . | 0.2%
C[C@H](CO)N1C[C@H](C)[C@@H](CN(C)S(=O)(=O)c2ccccc2C#N)OCc2cnnn2CCCC1=O | ? | 36.3 | 5.5 | 4.8 | . | 15.9%
CC(c1cccs1)N(Cc1ccco1)C(=O)Nc1ccc(Cl)c(Cl)c1 (configuration not stated) | ? | ? | 4.3 | 3.8 | 6.6% | ?
O=[N+]([O-])c1ccc(Nc2ccc(N3CCOCC3)cc2)c([N+](=O)[O-])c1 | -27.2% | 7.7 | -4.9 | -1.6 | 10.5% | -18.5%
CCCCc1c(C)c2ccc(OCC(C)=O)cc2oc1=O | ? | -1.5 | -8.2 | -2.0 | 0.0% | -7.2%
Cn1nc(-c2ccc(F)cc2)nc2c(=O)n(C)c(=O)nc1-2 | 0.631µM* | . | . | . | 0.9% | 0.447µM*
COc1ccc(NC(=O)CC2C(=O)N(c3ccccc3)C(=O)N2CCc2sccc2C)cc1 (configuration not stated) | 16.4µM* | . | . | . | 1.3% | ?
CN1CCN(c2nc(-c3cccc(NS(C)(=O)=O)c3)nc3ccccc23)CC1 | -12.9% | . | . | . | -4.5% | -3.2%
